{"source": "PubChem BioAssay AID1851", "about": "(National Center for Advancing Translational Sciences (NCATS), 2009)", "note": "About 5,100 (32%) of roughly 16,000 compounds were called active. About 25% were inconclusive and are not listed. The list shows a part of the results. A number with no mark means an inactive call. The call rests on the fitted dose curve; in most records, active means well fitted curve in the direction sought with a large enough effect; inconclusive means small, poorly fitted or top-dose-only effect, or effect the other way; inactive means no such curve, though single readings can be large or run the other way. On the % scale 0 is the no-effect control and ±100 the full control effect."}
{"target": "Cytochrome P450 3A4 (Homo sapiens) (UniProt P08684)", "sequence (P08684 whole entry, looked up)": "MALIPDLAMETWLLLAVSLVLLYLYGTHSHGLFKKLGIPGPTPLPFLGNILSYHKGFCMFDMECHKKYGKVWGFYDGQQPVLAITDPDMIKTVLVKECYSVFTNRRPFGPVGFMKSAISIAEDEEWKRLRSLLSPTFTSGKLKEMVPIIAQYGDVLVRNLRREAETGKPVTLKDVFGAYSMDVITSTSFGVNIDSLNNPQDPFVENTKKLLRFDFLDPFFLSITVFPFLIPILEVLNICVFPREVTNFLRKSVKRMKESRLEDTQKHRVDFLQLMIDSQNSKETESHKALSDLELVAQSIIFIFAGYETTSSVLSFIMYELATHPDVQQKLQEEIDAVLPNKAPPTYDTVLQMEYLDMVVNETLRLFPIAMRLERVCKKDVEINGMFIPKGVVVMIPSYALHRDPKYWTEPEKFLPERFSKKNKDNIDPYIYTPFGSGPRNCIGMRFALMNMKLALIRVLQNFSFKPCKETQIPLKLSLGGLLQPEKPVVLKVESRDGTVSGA", "assay": "Cytochrome panel assay with activity outcomes", "settings": "recombinant CYP, pro-luciferin dealkylation, luminescence, p450-cyp3a4; series mostly up to 57.1 µM; activity, negative = inhibition: at the top concentration"}
{"smiles": "COc1ccc(N(C)C(=O)c2ccc3nc(-c4ccccc4)c(-c4ccccc4)nc3c2)cc1", "AC50": "7.94 µM (active)"}
{"smiles": "O=C(c1cccc(F)c1)N1CCC[C@@]2(CCN(C(c3ccccc3)c3ccccc3)C2)C1", "AC50": "3.98 µM (active)"}
{"smiles": "Cn1c(SCc2nc3ccccc3n2CCO)nc2ccccc21", "AC50": "8.91 µM (active)"}
{"smiles": "CCC(=O)NC(NC(=O)CC)C(Cl)Cl", "activity, negative = inhibition": "-2.18%"}
{"smiles": "CCc1cc(C(=O)NNC(=S)NCC2CCCO2)cs1", "note": "(stereo not given)", "activity, negative = inhibition": "-21.7%"}
{"smiles": "O=C(NC1CCCc2ccccc21)C1CCN(S(=O)(=O)N2CCCCCC2)CC1", "note": "(stereo not given)", "AC50": "7.94 µM (active)"}
{"smiles": "CS(=O)(=O)c1ccc(/C=N\\NC(N)=S)cc1", "activity, negative = inhibition": "-4.4% [at 11.4 µM]"}
{"smiles": "COc1c(N2CCN(C(=S)Nc3ccc(F)cc3)C(C)C2)c(F)cc2c(=O)c(C(=O)O)cn(C3CC3)c12", "note": "(stereo not given)", "activity, negative = inhibition": "4.97%"}
{"smiles": "CN(C)C(=O)c1ccc(-c2cncnc2N2CCNCC2)cc1", "activity, negative = inhibition": "-25.5%"}
{"smiles": "COc1cccc(OCC(=O)NN=C2c3ccccc3-c3ccccc32)c1", "AC50": "6.31 µM (active)"}
{"smiles": "CN(C)c1ncnc2ccc(-c3cccnc3)cc12", "AC50": "1 µM (active)"}
{"smiles": "COC(=O)[C@@]1(Cc2ccc(F)cc2)[C@@H]2[C@@H](CC(=O)[C@H]2CC(=O)C(=O)N(C)C)CN1C(=O)c1ccccc1", "AC50": "6.31 µM (active)"}
{"smiles": "COCCN(C(=O)C(C)C)c1nnc(-c2ccc(C)cc2)s1", "activity, negative = inhibition": "12.8%"}
{"smiles": "O=C(c1csnn1)N1CCC2(CCCN(c3ccc(-c4ccccc4)cc3)C2)CC1", "AC50": "7.94 µM (active)"}
{"smiles": "CSc1nc(C)c2c(n1)N(c1ccc(C(F)(F)F)cc1)CC2", "activity, negative = inhibition": "-9.83%"}
{"smiles": "O=C(O)Cc1ccc(O)c(O)c1", "activity, negative = inhibition": "-3.58%"}
{"smiles": "Cc1ccc2c(c1)N(CC(=O)NC1CCC(C)CC1)C(=O)CO2", "note": "(stereo not given)", "AC50": "7.08 µM (active)"}
{"smiles": "O=c1n(-c2ccccc2)c(=O)n2n1CC[C@H]1/C(=N\\OCc3ccccc3)[C@H]3O[C@@H]3[C@@H](O)[C@@H]12", "activity, negative = inhibition": "-7.77% [at 11.4 µM]"}
{"smiles": "Cc1nc(NC(=O)c2ccco2)sc1-c1csc(Nc2ccc(Cl)cc2Cl)n1", "AC50": "5.01 µM (active)"}
{"smiles": "O=c1c(Oc2ccccc2Br)c(C(F)(F)F)oc2c(CN3CCCC3)c(O)ccc12", "activity, negative = inhibition": "-24.1%"}
{"smiles": "CC(C)[C@H](NC(=O)OC(C)(C)C)[C@@H](O)CC(=O)C(C)(C)C", "activity, negative = inhibition": "-11% [at 11.4 µM]"}
{"smiles": "N#Cc1ccc(Oc2nc(C(N)=O)cc(-c3ccccc3)n2)cc1", "activity, negative = inhibition": "-2.92%"}
{"smiles": "C[C@@](O)(CNS(=O)(=O)c1ccccc1)c1ccccc1", "activity, negative = inhibition": "-21.9% [at 11.4 µM]"}
{"smiles": "COC(=O)[C@@]1(Cc2ccccc2)[C@H]2c3cc(C(=O)N(C)C)n(Cc4ccsc4Br)c3C[C@H]2CN1C(=O)c1ccccc1", "AC50": "1.58 µM (active)"}
{"smiles": "Cc1cc(C)c(C(N)=O)c(NC(=O)Nc2ccccc2)n1", "activity, negative = inhibition": "25.2%"}
{"smiles": "COc1cc(/C=C2/C(=N)N3C=CSC3=NC2=O)ccc1OCCCOc1ccccc1C", "AC50": "15.8 µM (active)"}
{"smiles": "O=C(O)c1cc(-c2ccc3cc4c(cc3c2)OCO4)nc2ccccc12", "activity, negative = inhibition": "-17.7% [at 11.4 µM]"}
{"smiles": "Cc1sc2ccccc2[n+]1CCC(C)S(=O)(=O)[O-]", "note": "(stereo not given)", "activity, negative = inhibition": "7.81%"}
{"smiles": "COc1ccc(CNC(=O)C(c2ccc(C)cc2)N(Cc2cccs2)C(=O)c2ccc3c(c2)OCCO3)cc1", "note": "(stereo not given)", "AC50": "1 µM (active)"}
{"smiles": "COc1ccc(CN2CCN(C(=O)CC(C)C)CC2)c(OC)c1OC", "activity, negative = inhibition": "-28.6%"}
